Measurements reported in PubChem BioAssay AID1159580 (chemical genetic matrix, 2015).
The campaign covered roughly 5,500 compounds. About 2,000 (36%) were called active. Roughly 18% stayed inconclusive and do not appear here. The list shows a part of the results. A number with no mark means an inactive call. Rule as the data show it: active = normalized growth mostly below about 0.91 (no sharp cut-off); inconclusive = no clear call, values can overlap the other calls; inactive = mostly above about 0.92.

Assay: chemical genetic growth profiling, strain panel (AID 1159580);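 also: tested at 20 µM; growth read once vehicle control cultures reached saturation at 30 °C; 1 = growth at the plate median or of vehicle wells; lower values mean less growth of the strain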
Details: growth OD
[1] = S. cerevisiae deletion strains, locus YAL013W, strain DEP1, active compounds read low
[2] = S. cerevisiae deletion strains, locus YDR150W, strain NUM1, active compounds read low
[3] = S. cerevisiae deletion strains, locus YGR078C, strain PAC10, active compounds read low
[4] = S. cerevisiae deletion strains, locus YNL128W, strain TEP1, active compounds read low
[5] = S. cerevisiae deletion strains, locus YNL322C, strain KRE1, active compounds read low
[6] = S. cerevisiae deletion strains, locus YPL241C, strain CIN2, active compounds read low

In the case of `CCCn1c(=O)c2c(ncn2C)n(CCC)c1=O`, the normalized growth [1] is reported as 0.983, the normalized growth (S. cerevisiae deletion strains, locus YAL040C, strain CLN3, active compounds read low) is reported as 1.13 [resistant] (active) and the normalized growth (S. cerevisiae deletion strains, locus YCL061C, strain MRC1 (second series), active compounds read low) is reported as 1. The normalized growth [2] was 1.02, the normalized growth (S. cerevisiae deletion strains, locus YDR363W, strain ESC2, active compounds read low) was 0.964 and the normalized growth (S. cerevisiae deletion strains, locus YER002W, strain NOP16, active compounds read low) was 0.999. For the same compound, the normalized growth [3] was 0.986, the normalized growth [4] was 0.992 and the normalized growth (S. cerevisiae deletion strains, locus YNL175C, strain NOP13, active compounds read low) was 1. The normalized growth (S. cerevisiae deletion strains, locus YNL197C, strain WHI3, active compounds read low) was 1, the normalized growth (S. cerevisiae deletion strains, locus YNL224C, strain SQS1, active compounds read low) was 0.988 and the normalized growth [5] was 0.994. It also gave a normalized growth (S. cerevisiae deletion strains, locus YOR083W, strain WHI5 (second series), active compounds read low) of 0.981 and a normalized growth [6] of 1.01.

In the case of `Cn1c(=O)c2c(ncn2CCCl)n(C)c1=O`, the normalized growth [1] is reported as 1, the normalized growth (S. cerevisiae deletion strains, locus YBR021W, strain FUR4, active compounds read low) is reported as 0.995 and the normalized growth (S. cerevisiae deletion strains, locus YBR229C, strain ROT2, active compounds read low) is reported as 0.997. It also gave a normalized growth (S. cerevisiae deletion strains, locus YCL029C, strain bik1, active compounds read low) of 1.03, a normalized growth (S. cerevisiae deletion strains, locus YDL035C, strain GPR1, active compounds read low) of 1 and a normalized growth (S. cerevisiae deletion strains, locus YDL074C, strain BRE1, active compounds read low) of 0.999. The normalized growth (S. cerevisiae deletion strains, locus YDL101C, strain DUN1, active compounds read low) was 1.01, the normalized growth (S. cerevisiae deletion strains, locus YDL134C, strain PPH21, active compounds read low) was 1 and the normalized growth (S. cerevisiae deletion strains, locus YDL185W, strain tfp1, active compounds read low) was 1.01. It also gave a normalized growth (S. cerevisiae deletion strains, locus YDL192W, strain arf1, active compounds read low) of 1.02, a normalized growth (S. cerevisiae deletion strains, locus YDR101C, strain arx1, active compounds read low) of 0.995 and a normalized growth [2] of 0.998. It also gave a normalized growth (S. cerevisiae deletion strains, locus YDR162C, strain NBP2, active compounds read low) of 1, a normalized growth (S. cerevisiae deletion strains, locus YDR318W, strain mcm21, active compounds read low) of 1.02 and a normalized growth (S. cerevisiae deletion strains, locus YDR388W, active compounds read low) of 1.01. The normalized growth (S. cerevisiae deletion strains, locus YDR502C, strain sam2, active compounds read low) was 1.02, the normalized growth (S. cerevisiae deletion strains, locus YEL061C, strain CIN8, active compounds read low) was 0.998 and the normalized growth (S. cerevisiae deletion strains, locus YER110C, active compounds read low) was 1.02. For the same compound, the normalized growth (S. cerevisiae deletion strains, locus YER155C, strain BEM2, active compounds read low) was 0.997, the normalized growth (S. cerevisiae deletion strains, locus YER167W, strain BCK2, active compounds read low) was 1.01 and the normalized growth (S. cerevisiae deletion strains, locus YGL078C, strain dbp3, active compounds read low) was 1.02. For the same compound, the normalized growth (S. cerevisiae deletion strains, locus YGL086W, strain mad1, active compounds read low) was 1.01, the normalized growth (S. cerevisiae deletion strains, locus YGL248W, strain PDE1, active compounds read low) was 1 and the normalized growth [3] was 0.975. It also gave a normalized growth (S. cerevisiae deletion strains, locus YGR135W, strain pre9, active compounds read low) of 0.995, a normalized growth (S. cerevisiae deletion strains, locus YGR229C, strain SMI1, active compounds read low) of 0.987 and a normalized growth (S. cerevisiae deletion strains, locus YGR252W, strain gcn5, active compounds read low) of 1.03. For the same compound, the normalized growth (S. cerevisiae deletion strains, locus YHR030C, strain SLT2, active compounds read low) was 1, the normalized growth (S. cerevisiae deletion strains, locus YHR079C, strain IRE1 (second series), active compounds read low) was 1.02 and the normalized growth (S. cerevisiae deletion strains, locus YHR094C, strain hxt1, active compounds read low) was 1.01. The normalized growth (S. cerevisiae deletion strains, locus YHR129C, strain ARP1, active compounds read low) was 1, the normalized growth (S. cerevisiae deletion strains, locus YHR200W, strain rpn10, active compounds read low) was 1.03 and the normalized growth (S. cerevisiae deletion strains, locus YIL066C, strain RNR3, active compounds read low) was 1.02. The normalized growth (S. cerevisiae deletion strains, locus YIL073C, strain SPO22, active compounds read low) was 1.08, the normalized growth (S. cerevisiae deletion strains, locus YIL125W, strain kgd1, active compounds read low) was 1.02 and the normalized growth (S. cerevisiae deletion strains, locus YIR030C, strain dcg1, active compounds read low) was 1.03. For the same compound, the normalized growth (S. cerevisiae deletion strains, locus YJL095W, strain BCK1, active compounds read low) was 0.992, the normalized growth (S. cerevisiae deletion strains, locus YJL134W, strain LCB3, active compounds read low) was 1.01 and the normalized growth (S. cerevisiae deletion strains, locus YJL168C, strain set2, active compounds read low) was 1.02. The normalized growth (S. cerevisiae deletion strains, locus YJL187C, strain SWE1 (second series), active compounds read low) was 1, the normalized growth (S. cerevisiae deletion strains, locus YJR043C, strain POL32, active compounds read low) was 0.998 and the normalized growth (S. cerevisiae deletion strains, locus YJR075W, strain HOC1, active compounds read low) was 0.987. The normalized growth (S. cerevisiae deletion strains, locus YKL009W, strain mrt4, active compounds read low) was 1.03, the normalized growth (S. cerevisiae deletion strains, locus YKL068W, active compounds read low) was 1.02 and the normalized growth (S. cerevisiae deletion strains, locus YKL085W, strain MDH1 (second series), active compounds read low) was 1.01. For the same compound, the normalized growth (S. cerevisiae deletion strains, locus YKL085W, strain MDH1, active compounds read low) was 1.01, the normalized growth (S. cerevisiae deletion strains, locus YKL190W, strain CNB1, active compounds read low) was 1 and the normalized growth (S. cerevisiae deletion strains, locus YKR001C, strain vps1, active compounds read low) was 1.01. For the same compound, the normalized growth (S. cerevisiae deletion strains, locus YLR039C, strain RIC1, active compounds read low) was 1.04, the normalized growth (S. cerevisiae deletion strains, locus YLR058C, strain SHM2, active compounds read low) was 1.01 and the normalized growth (S. cerevisiae deletion strains, locus YLR102C, strain apc9, active compounds read low) was 1.03. It also gave a normalized growth (S. cerevisiae deletion strains, locus YLR262C, strain YPT6, active compounds read low) of 1.05, a normalized growth (S. cerevisiae deletion strains, locus YLR268W, strain sec22, active compounds read low) of 0.994 and a normalized growth (S. cerevisiae deletion strains, locus YLR330W, strain CHS5, active compounds read low) of 1.01. It also gave a normalized growth (S. cerevisiae deletion strains, locus YLR342W, strain FKS1 (second series), active compounds read low) of 1.01, a normalized growth (S. cerevisiae deletion strains, locus YLR371W, strain rom2, active compounds read low) of 1.03 and a normalized growth (S. cerevisiae deletion strains, locus YLR418C, strain cdc73, active compounds read low) of 0.992. It also gave a normalized growth (S. cerevisiae deletion strains, locus YML016C, strain PPZ1, active compounds read low) of 1, a normalized growth (S. cerevisiae deletion strains, locus YML032C, strain rad52, active compounds read low) of 1.03 and a normalized growth (S. cerevisiae deletion strains, locus YML124C, strain tub3, active compounds read low) of 1.02. The normalized growth (S. cerevisiae deletion strains, locus YMR078C, strain ctf18, active compounds read low) was 1.02, the normalized growth (S. cerevisiae deletion strains, locus YMR223W, strain ubp8, active compounds read low) was 1.04 and the normalized growth (S. cerevisiae deletion strains, locus YMR263W, strain SAP30, active compounds read low) was 0.995. For the same compound, the normalized growth (S. cerevisiae deletion strains, locus YMR307W, strain GAS1, active compounds read low) was 0.996, the normalized growth (S. cerevisiae deletion strains, locus YNL067W, strain RPL9B, active compounds read low) was 1.01 and the normalized growth [4] was 0.999. The normalized growth (S. cerevisiae deletion strains, locus YNL153C, strain GIM3, active compounds read low) was 0.988, the normalized growth (S. cerevisiae deletion strains, locus YNL233W, strain BNI4, active compounds read low) was 0.994 and the normalized growth (S. cerevisiae deletion strains, locus YNL250W, strain rad50, active compounds read low) was 1.04. It also gave a normalized growth (S. cerevisiae deletion strains, locus YNL271C, strain bni1, active compounds read low) of 1.02, a normalized growth (S. cerevisiae deletion strains, locus YNL298W, strain CLA4, active compounds read low) of 1.03 and a normalized growth (S. cerevisiae deletion strains, locus YNL307C, strain MCK1, active compounds read low) of 1.03. It also gave a normalized growth [5] of 1, a normalized growth (S. cerevisiae deletion strains, locus YNR052C, strain pop2, active compounds read low) of 1.04 and a normalized growth (S. cerevisiae deletion strains, locus YOL006C, strain TOP1, active compounds read low) of 1.03. The normalized growth (S. cerevisiae deletion strains, locus YOL012C, strain htz1) was 0.951, the normalized growth (S. cerevisiae deletion strains, locus YOL147C, strain pex11, active compounds read low) was 1.01 and the normalized growth (S. cerevisiae deletion strains, locus YOR061W, strain CKA2, active compounds read low) was 1.01. The normalized growth (S. cerevisiae deletion strains, locus YOR069W, strain VPS5, active compounds read low) was 1, the normalized growth (S. cerevisiae deletion strains, locus YOR136W, strain idh2, active compounds read low) was 1.02 and the normalized growth (S. cerevisiae deletion strains, locus YOR144C, strain elg1, active compounds read low) was 1.01. For the same compound, the normalized growth (S. cerevisiae deletion strains, locus YOR184W, strain ser1, active compounds read low) was 1.03, the normalized growth (S. cerevisiae deletion strains, locus YOR316C, strain cot1, active compounds read low) was 1.02 and the normalized growth (S. cerevisiae deletion strains, locus YPL055C, strain LGE1, active compounds read low) was 0.999. It also gave a normalized growth [6] of 1, a normalized growth (S. cerevisiae deletion strains, locus YPR119W, strain clb2, active compounds read low) of 1.01 and a normalized growth (S. cerevisiae deletion strains, locus YPR141C, strain kar3, active compounds read low) of 1.02. The normalized growth (S. cerevisiae deletion strains, locus YPR163C, strain tif3, active compounds read low) was 1.01, the normalized growth (S. cerevisiae deletion strains, locus YPR167C, strain met16, active compounds read low) was 1.02 and the normalized growth (S. cerevisiae deletion strains, strain wtn01, active compounds read low) was 0.997. The normalized growth (S. cerevisiae strains, strain wild type, active compounds read low) was 1.
